Compounds with a hit are over-represented: about 12% of the library has one in this group of screens.
VP16 counter – VP16 counterscreen qHTS for inhibitors of ROR gamma transcriptional activity | hit rate 3.5% among 310,000 | Potency, µM (highest dose often 53.6 µM), without a hit: at the highest dose activity, negative = inhibition, most hits filed as inhibitors | Drosophila S2 Gal4-VP16 UAS-luciferase, luminescence, 20 h;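 further: Gal4-VP16 expression switched on by copper sulfate through the metallothionein promoter; nearly all actives have a fitted effect of over 50% in size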
RORg inh – qHTS for inhibitors of ROR gamma transcriptional activity; Nuclear receptor ROR-gamma (Mus musculus), P51450; Drosophila S2 Gal4-RORgamma UAS-luciferase reporter, 20 h; Potency, µM (series often up to 53.6 µM), inactives show top-dose activity change, negative = inhibition, usual class: inhibitors; hit rate 5.4% among 310,000; AID 2551, 2010; further: nearly all actives have a fitted effect of over 60% in size
Target sequence (P51450 whole entry, looked up, the tested form may be a part): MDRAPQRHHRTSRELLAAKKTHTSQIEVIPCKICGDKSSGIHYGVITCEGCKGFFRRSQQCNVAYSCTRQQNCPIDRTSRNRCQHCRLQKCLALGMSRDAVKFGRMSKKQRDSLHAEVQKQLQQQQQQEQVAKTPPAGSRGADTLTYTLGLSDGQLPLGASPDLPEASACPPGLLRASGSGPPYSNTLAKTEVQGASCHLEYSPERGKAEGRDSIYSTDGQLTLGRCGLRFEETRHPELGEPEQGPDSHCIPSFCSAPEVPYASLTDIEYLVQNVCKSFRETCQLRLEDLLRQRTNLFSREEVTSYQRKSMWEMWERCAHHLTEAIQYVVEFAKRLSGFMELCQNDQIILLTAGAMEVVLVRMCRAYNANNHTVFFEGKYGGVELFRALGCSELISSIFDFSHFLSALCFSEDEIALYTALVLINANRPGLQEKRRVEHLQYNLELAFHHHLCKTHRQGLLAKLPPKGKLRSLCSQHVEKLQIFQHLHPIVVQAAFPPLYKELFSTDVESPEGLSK
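Compounds are pin-transferred onto Drosophila Schneider cells expressing a copper-inducible Gal4–ROR gamma transactivation domain fusion. After 1 hr, copper sulfate is added to 700 uM final; luciferase is read 20 hr later.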
PLK1 PBD block – qHTS for Inhibitors of PLK1-PDB (polo-like kinase 1 - polo-box domain): Primary Screen. Serine/threonine-protein kinase PLK1 (Homo sapiens), P53350. Plk1 PBD binding of FITC phosphopeptide, fluorescence polarization. Potency, µM, for the others: max response, negative = inhibition, hits mostly inhibitors. hit rate 2.8% among 360,000. AID 720504, 2013; further: series mostly up to about 57 µM; nearly all actives have a fitted effect of over 65% in size
Sfp inh – qHTS Assay for Inhibitors of Bacillus subtilis Sfp phosphopantetheinyl transferase (PPTase). 4'-phosphopantetheinyl transferase ffp (Bacillus subtilis), Q9F4F7. Biochemical Sfp PPTase activity, qHTS. Potency, µM, inactives show largest response in the series, negative = inhibition, hits mostly inhibitors. hit rate 3.5% among 310,000;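 further: the enzyme is Sfp with the accession as filed and its product quenches rhodamine fluorescence; 0% = enzyme reaction without inhibitor and -100% = no enzyme wells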
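Step 1, compound plus 15 nM Sfp-PPTase, 15 min, room temperature. Step 2, add rhodamine-CoA (5 uM) and BHQ-2-YbbR (12.5 uM). Step 3, read 525/598 nm fluorescence at 0 and 30 min.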
ALDH1A1 block – qHTS Assay for Inhibitors of Aldehyde Dehydrogenase 1 (ALDH1A1). Aldehyde dehydrogenase 1A1 (Homo sapiens), P00352. Purified ALDH1A1, NADH fluorescence, propionaldehyde substrate. Potency, µM (highest dose often 75.3 µM), inactives show at the top dose activity, negative = inhibition, actives largely listed as inhibitors. hit rate 7.3% among 220,000. AID 1030, 2008; active means well fitted inhibition curve with a large enough effect, not every such curve was filed as active; inconclusive means small, poorly fitted or top-dose-only effect, or another doubt; inactive means no such curve, though single readings can be large or run the other way;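 further: plate controls were no enzyme wells and a reference inhibitor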
Starred values were filed as active, the others as inactive; ? = inconclusive; . = no result shown; [ ] = remark or other dose. Unless noted, the call rests on the fitted dose curve; in most records, active means well fitted curve in the direction sought with a large enough effect; inconclusive means small, poorly fitted or top-dose-only effect, or another doubt; inactive means no such curve, though single readings can be large; an effect the other way counts as inactive or inconclusive. Unless noted, on the % scale 0 is the no-effect control and ±100 the full control effect; potency means the concentration at half of the fitted maximal effect.

SMILES | VP16 counter | RORg inh | PLK1 PBD block | Sfp inh | ALDH1A1 block
C[C@H](NC(=O)[C@@H]1CCCN1C(=O)[C@@H]1CCCN1C(=O)c1cccc(Cl)c1)c1ccccc1 | . | . | -0.2% | . | .
Cc1ccc2[nH]c(=O)c(CN(Cc3cccnc3)Cc3nnnn3CC3CCCO3)cc2c1 (stereo not drawn) | 2.6% | 7.4% | -14.2% | 8.3% | .
Cc1ccc(/C=N/Nc2cccc3cccnc23)c(O)c1 | ? | 10µM* | 0.9% | 44.7µM* | 5.2%
COc1ccc(C(C)NC(=O)C2CCN(CCOc3ccc(Cl)cc3Cl)CC2)cc1OC (stereo not drawn) | . | . | -3.3% | . | .
Cc1cc(C)nc(N(C#N)CN2C(=O)c3ccccc3C2=O)n1 | -9.0% | -19.3%[10 µM] | -15.9% | 89.1µM* | 25.1µM*
COc1ccccc1CN(CC(=O)NCC1CCCO1)C(=O)CNS(=O)(=O)c1ccc(C)cc1 (stereo not drawn) | 1.1% | -21.2% | 29.9µM* | 10.2% | 12.6µM*
Cc1ccccc1Nc1c(-c2ccccn2)nc2ccccn12 | -3.4% | 31.3% | 3.6% | -38.9% | ?
O=c1[nH]c2ccccc2c(=O)n1Cc1ccco1 | 1.7% | -5.3% | -4.5% | -1.0% | -8.8%
O=C(N/N=C/c1ccc(N2CCOCC2)s1)c1ccccc1Cl | ? | 7.94µM* | 23.8µM* | -30.0% | 15.8µM*
CCCCC[C@@H]1C=C(C(=O)O)[C@H](c2ccc(Cl)c(Cl)c2)N1S(=O)(=O)c1ccc(C)cc1 | . | . | 26.7µM* | . | .
CCOC(=O)Nc1sc2c(c1C(=O)OCC)CCC2 | 12.4% | 8.2% | -0.4% | 39.8µM* | ?
CC(C)NC(=O)COC(=O)/C=C/c1ccco1 | ? | 38.9% | -4.1% | 50.1µM* | -11.1%
CC(C)[C@@H](OCc1ccccc1)[C@H](C)/C=N\O[C@@H](C)c1cn([C@H](CO)Cc2ccccc2)nn1 | 1.1%[10 µM] | -8.7%[10 µM] | . | -5.5% | 2.0%[13.5 µM]
COC(=O)c1ccc(CSc2nc3sc(C(=O)O)c(C)c3c(=O)[nH]2)cc1 | -0.1% | 27.7% | 1.9% | 18.3% | ?
COc1cc(C2SCCCCCCCCCCSC(c3ccc(O)c(OC)c3)SCCCCCCCCCCS2)ccc1O (stereo not drawn) | . | . | . | . | 7.9%[13.5 µM]
CN(C)CCC#CC(O)(c1ccccc1)c1ccccc1 | -3.6% | -3.4% | 2.9% | 3.8% | 25.1µM*
COCCn1c(=O)c(C)nc2cnc(N3CCOCC3)nc21 | 4.4% | -5.1% | . | 20.8% | ?
O=C(C1CCC(CNS(=O)(=O)c2cccc3nsnc23)CC1)N1CC=C(c2ccccc2)CC1 (stereo not drawn) | -12.0% | -17.3% | 7.2% | -3.8% | 17.8µM*
CCCCCCCCCCCCCCCC(=O)OC[C@H](O)[C@H]1OC[C@@H](O)[C@@H]1O | -4.4% | -10.9% | . | 4.7% | .
CC(=O)Nc1ccc(S(=O)(=O)NN=c2sc3ccccc3n2C)cc1N | . | . | 5.3% | . | .
Cc1occc1C(=O)NCc1ccccc1F | -3.8% | 2.4% | -20.3% | ? | 10µM*
Cc1ccc(NC(=O)c2cncc(Br)c2)nc1 | -11.0% | -26.7% | -15.8% | 11.1% | .
CC(C)(C)OC(=O)NCCCC[C@H](NC(=O)c1nc[nH]c1C(=O)NCc1ccccc1)C(=O)OC(C)(C)C | ? | 14.1µM* | 0.3% | 13.6% | -8.2%
CCOC(=O)C1OC1c1ccccc1 (stereo not drawn) | -10.1% | -12.9% | . | . | 3.7%
C(=N\Nc1nn2cnnc2c2ccccc12)/c1ccco1 | -16.9% | -9.0% | -3.9% | 50.1µM* | -8.8%
SMILES | VP16 counter | RORg inh | PLK1 PBD block | Sfp inh | ALDH1A1 block
Cc1noc(C)c1-c1nc(NCc2ccccc2)c2ccccc2n1 | ? | ? | . | -13.0% | ?
O=C(NCC1CCCO1)C1CCCN1C(=O)NC1CCCCC1 (stereo not drawn) | 1.1% | 4.1%[10 µM] | -7.7% | 17.4% | 1.2%
O=C(Nc1ccc2c(c1)[C@@H]1C[C@@H](CC(=O)N3CCOCC3)O[C@@H](CO)[C@@H]1O2)NC1CCCC1 | . | . | 2.4% | . | .
CS/C(Nc1cc(Cl)ccc1Cl)=C(/C#N)C(=O)c1ccco1 | 14.1µM* | 10µM* | -18.9% | 18.4% | ?
Cc1cccc(C(=O)N/N=C/c2cc(Br)c(Br)o2)c1 | ? | 11.2µM* | 0.4% | -18.0% | -9.0%
Cc1ccc(/C=C/C(=O)O)cc1S(=O)(=O)Nc1ccc(C(=O)O)cc1 | -4.8% | 0.6% | 26.7µM* | -8.7% | .
O=C(Nc1ccc(N2CCOCC2)cc1)c1cnsn1 | 1.78µM* | 2µM* | -13.1% | 10.2% | 3.1%
C=C1C(c2ccc(C)cc2)=CCc2cc(C)cc(C)c21 | 6.4% | -24.4% | . | -10.9% | ?
CCCCCCC#CC1C=CC(OC(C)=O)C(COC(C)=O)O1 (stereo not drawn) | -18.5%[10 µM] | 6.7%[10 µM] | . | ? | 3.16µM*
COC(=O)C1=C(C)N(Cc2ccccc2)C(=NCCCCO)N[C@H]1CCc1ccccc1 | -1.9% | -2.4% | -5.4% | -3.0% | .
S=c1[nH]nc(-c2ccccc2)n1/N=C/c1ccc(-c2ccccc2Cl)o1 | ? | 4.47µM* | -35.7% | ? | 6.7%
Cc1ccc([C@@H]2C[C@H]3[C@@H](CN2S(=O)(=O)c2ccc(C)cc2)C(=O)C[C@@H](c2ccc(Cl)cc2)N3S(=O)(=O)c2ccccc2C)cc1 | . | . | -3.6% | . | .
N#CC1=C(N)N2C(=C(C#N)C1c1cccc(Br)c1)Nc1ccccc12 (stereo not drawn) | 12.6µM* | ? | -17.5% | 19.3% | -7.6%
CC(=O)c1cccc(NC(=O)c2cc(-c3ccco3)on2)c1 | -0.8% | -25.2% | -1.5% | -28.6% | .
Cc1ccccc1Nc1c(-c2cccnc2)nc2ccccn12 | 1.0% | -3.4% | -7.1% | 10.1% | .
CC1CCCCC12NC(=S)N(c1ccccc1)N2 (stereo not drawn) | 4.1% | ? | -14.5% | 17.8µM* | 14.1µM*
CSc1ccccc1NC(=O)C1CCCO1 (stereo not drawn) | 0.1% | -2.1% | -15.8% | 79.4µM* | 0.9%
Cc1cc(C)cc(NC(=S)NCC2CCCO2)c1 (stereo not drawn) | 35.5µM* | 11.2µM* | -4.1% | 11.2% | -9.4%
CC(NC(=O)c1cc(F)c(F)cc1Cl)c1ccncc1 (stereo not drawn) | -11.6% | -12.0% | -13.8% | 0.6% | 0.7%
COc1ccc(-c2nnc(SCc3cccc(C)c3)n2N)cc1 | -1.0% | 23.5% | -10.0% | 24.9% | 0.5%
Cc1cc2c(cc1C)-n1nnnc1C(N(Cc1ccccc1)Cc1ccccc1)C(=O)N2 (stereo not drawn) | . | . | -0.2% | . | .
CCCCC[C@@H](C)N1C[C@H](COCc2ccccc2)Oc2cc(N3CCC[C@@H]3COC)ccc2S1(=O)=O | . | . | 1.6% | . | .
COC(=O)c1ccccc1NC(=O)C1CC(=O)N(c2ccc(C)c(C)c2)C1 (stereo not drawn) | -4.2% | -2.1% | -5.1% | -2.4% | 17.8µM*

Screens from PubChem BioAssay.
